Measured values from paper PMC5540273 (PLoS ONE, 2017).

What was measured:
Conditions in all cases: concentration: 1 μM, replicates: in singlicate; n = 1
[1] = tested on: KIT-autoinhibited
[2] = tested on: KIT
[3] = tested on: LATS1
[4] = tested on: LATS2
[5] = tested on: LCK
[6] = tested on: LIMK1
[7] = tested on: LIMK2
[8] = tested on: T1, LKB1
T1 construct: gene STK11

[9] = tested on: T2, LOK
T2 construct: gene STK10

[10] = tested on: LRRK2
[11] = tested on: LTK
[12] = tested on: LYN
[13] = tested on: T3, LZK
T3 construct: gene MAP3K13

[14] = tested on: MAK
[15] = tested on: MAP3K15
[16] = tested on: MAP3K1
[17] = tested on: MAP3K2
[18] = tested on: MAP3K3
[19] = tested on: MAP3K4
[20] = tested on: MAP4K2
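Also: KINOMEscan kinase panel screen.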

Structure (SMILES)	%Inh [1] [%]	%Inh [2] [%]	%Inh [3] [%]	%Inh [4] [%]	%Inh [5] [%]	%Inh [6] [%]	%Inh [7] [%]	%Inh [8] [%]	%Inh [9] [%]	%Inh [10] [%]	%Inh [11] [%]	%Inh [12] [%]	%Inh [13] [%]	%Inh [14] [%]	%Inh [15] [%]	%Inh [16] [%]	%Inh [17] [%]	%Inh [18] [%]	%Inh [19] [%]	%Inh [20] [%]
O=C(NCCNc1ccnc(Nc2ccc(F)cc2)n1)c1cc2ccccc2s1 [GSK1379874]	0	0	0	0	12	0	25	1	0	0	0	0	0	23	0	0	0	0	0	0
Cc1cccc(-c2nc(Nc3ccc4ncsc4c3)c3ccccc3n2)n1 [GW867588]	12	0	2	0	9	4	0	23	27	60	7	0	7	0	0	0	8	6	0	0
CCc1nc(-c2cccc(C)c2)c(-c2ccnc(NCc3ccccc3)c2)s1	0	26	21	0	0	0	0	0	19	3	0	8	0	26	3	0	0	0	0	3
c1ccc(-c2n[nH]cc2-c2ccnc3ccccc23)nc1 [GW271431]	11	20	0	4	17	21	30	18	0	0	13	0	0	17	0	16	11	0	4	0
CC(C)(C)n1cnc2c(N)ncnc21 [SKF-97359]	30	0	24	0	0	0	0	56	0	0	0	0	15	0	0	0	0	0	0	0
COc1ccc(Nc2nccc(N3CCC(NC(=O)Nc4cccc(C(C)=O)c4)C3)n2)cc1 (stereo not shown) [GSK1379731]	0	49	0	0	0	1	0	5	0	2	0	0	0	29	0	14	4	0	19	0
CCCCCc1nc2c(N)ncnc2n1CCCCC [SKF-97255]	16	17	0	0	5	0	0	60	14	0	6	0	0	0	0	18	29	0	10	0
Cc1c(Cn2c(C)nn3c(=O)cc(N4CCOC(C)C4)nc23)cccc1C(F)(F)F (stereo not shown) [GSK2344444]	4	1	0	0	20	0	11	0	0	25	0	0	0	15	10	16	9	0	0	0
CC(=O)Nc1ccc(COc2ccc(Nc3ccnc4cc(-c5ccccn5)ccc34)cc2)cc1.Cl [GW440148]	72	100	0	0	31	0	0	20	7	0	7	1	3	43	2	11	0	0	0	0
CSc1ccc(-c2cc3ncnc(SCC(=O)O)c3s2)cc1	0	51	7	4	0	0	0	0	19	0	17	0	0	29	0	0	0	0	10	0
O=C1Cc2cc(Nc3nc(NCc4cccc(S(=O)(=O)C(F)(F)F)c4)ncc3C(F)(F)F)ccc2N1	0	16	11	0	0	1	9	0	1	11	6	0	25	15	21	2	12	0	6	0
O=c1cc(N2CCOCC2)nc2n(Cc3cccc(C(F)(F)F)c3)ccn12 [GSK2297543]	2	13	0	0	22	0	7	10	0	0	16	0	0	31	0	5	10	0	13	0
COc1ccc(S(=O)(=O)NC2CCN(c3cc(C)nc(Nc4cccc(C#N)c4)n3)CC2)cc1.O=C(O)C(F)(F)F [GSK1653539]	0	8	0	25	8	0	7	7	0	0	0	0	26	19	0	3	0	0	24	0
CNc1ncnc2[nH]ncc12 [SKF-18355]	20	18	0	0	6	0	0	38	0	0	0	0	27	2	0	2	14	0	0	0
COc1cc2c(cc1OC[C@@H](O)CO)ncc1c3ccc(C#N)cc3[nH]c21	48	63	0	41	0	0	0	0	20	93.1	0	0	8	0	42	0	0	6	0	17
COc1cc2ncn(-c3cc(OCc4sccc4Cl)c(C(N)=O)s3)c2cc1OC [GSK448459]	0	31	47	0	34	4	0	0	99.1	0	0	0	0	7	0	88	10	0	0	20
Fc1ccc(-c2ncn(CCCN3CCOCC3)c2-c2cccnc2)cc1 [SB-211743]	18	2	9	0	20	9	0	46	14	0	18	0	0	15	0	7	28	0	0	0
CN(C1=C(c2ccccc2)C(=O)NC1=O)c1ccccc1 [SB-334860]	0	16	0	14	20	15	20	5	1	0	6	0	0	20	0	9	2	0	10	0
Nc1nc(-c2ccc3c(N)n[nH]c3c2)cc(N2CCCC2)n1 [GSK2227430]	0	12	0	5	0	0	3	1	0	0	0	0	0	27	0	0	0	0	0	0
Fc1ccc(-c2nn3c(OCC(F)(F)F)cccc3c2-c2ccncc2)cc1 [GW514784]	0	24	41	0	7	0	0	9	0	19	0	0	37	31	0	0	0	0	0	0
